# Assay results as given in publication PMC7862700, “An all-to-all approach to the identification of sequence-specific readers for epigenetic DNA modifications on cytosine”.
# Assays:
# Assay in all cases: DAPPL (digital affinity profiling via proximity ligation, sequencing); 10 mM Tris-HCl pH 7.5, 50 mM NaCl, 1 mM DTT, 4% glycerol, room temperature, 30 min; GST-TFs on glutathione beads, 16-mer random dsDNA library, 0.1% formaldehyde crosslink after washing; high values mean tight binding
# FEV = target: T1, FEV (Homo sapiens, UniProt Q99581 1-238); conditions: protein: recombinant; tags: N-terminal GST; dsDNA, one strand shown
# T1 sequence: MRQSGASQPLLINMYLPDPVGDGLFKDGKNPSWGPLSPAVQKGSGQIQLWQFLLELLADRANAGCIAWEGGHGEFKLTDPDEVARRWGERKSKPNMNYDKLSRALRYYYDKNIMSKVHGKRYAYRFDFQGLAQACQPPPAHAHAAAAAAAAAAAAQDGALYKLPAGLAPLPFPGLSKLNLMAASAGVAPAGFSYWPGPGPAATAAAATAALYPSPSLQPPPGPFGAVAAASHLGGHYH
# How it was run: (§1)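 Each value of binding signal is a hexamer's read frequency for a factor divided by the same hexamer's frequency in the tag-only sample. Barcoded, bead-captured GST fusions of human transcription factors made in yeast were pooled with that sample and incubated with 200 nmole of a random double-stranded 16-mer DNA library in Tris/NaCl/DTT/glycerol buffer at room temperature for 30 min. Washing, 0.1% formaldehyde crosslinking, proximity ligation, PCR and Illumina NextSeq500 sequencing followed.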
# ETV5 = ETV5 (Homo sapiens, UniProt P41161 1-510); conditions: protein: recombinant; tags: N-terminal GST; dsDNA, one strand shown
# How it was run: as §1
# HSF1 = HSF1 (Homo sapiens, UniProt Q00613 1-529); conditions: protein: recombinant; tags: N-terminal GST; chain copies: 3; dsDNA, one strand shown
# How it was run: as §1
# SPIC = target: T2, SPIC (Homo sapiens, UniProt Q8N5J4 1-248); conditions: protein: recombinant; tags: N-terminal GST; dsDNA, one strand shown
# T2 sequence: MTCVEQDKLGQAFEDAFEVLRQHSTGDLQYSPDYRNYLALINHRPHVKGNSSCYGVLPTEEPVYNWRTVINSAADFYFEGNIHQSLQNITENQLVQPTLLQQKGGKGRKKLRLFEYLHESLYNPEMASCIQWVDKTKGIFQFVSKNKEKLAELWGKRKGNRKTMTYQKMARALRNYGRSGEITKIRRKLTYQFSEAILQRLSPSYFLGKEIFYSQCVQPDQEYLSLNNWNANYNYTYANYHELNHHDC
# How it was run: as §1
# ELF4 = ELF4 (Homo sapiens, UniProt Q99607 1-663); conditions: protein: recombinant; tags: N-terminal GST; dsDNA, one strand shown
# How it was run: as §1
# ELK4 = target: T3, ELK4 (Homo sapiens, UniProt P28324-2 1-405); conditions: protein: recombinant; tags: N-terminal GST; dsDNA, one strand shown
# T3 sequence: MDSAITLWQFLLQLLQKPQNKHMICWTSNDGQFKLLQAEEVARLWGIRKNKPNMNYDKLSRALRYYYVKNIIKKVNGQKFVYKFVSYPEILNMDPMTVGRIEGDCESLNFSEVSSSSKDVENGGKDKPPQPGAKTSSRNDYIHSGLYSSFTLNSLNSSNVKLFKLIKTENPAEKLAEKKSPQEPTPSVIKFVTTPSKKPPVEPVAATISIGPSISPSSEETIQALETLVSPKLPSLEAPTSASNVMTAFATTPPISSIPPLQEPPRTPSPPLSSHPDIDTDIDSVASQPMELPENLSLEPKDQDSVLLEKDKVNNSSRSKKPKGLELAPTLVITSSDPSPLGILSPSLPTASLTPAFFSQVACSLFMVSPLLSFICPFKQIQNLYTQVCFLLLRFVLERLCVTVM
# How it was run: as §1
# ETV2 = target: T4, ETV2 (Homo sapiens, UniProt O00321 1-342); conditions: protein: recombinant; tags: N-terminal GST; dsDNA, one strand shown
# T4 sequence: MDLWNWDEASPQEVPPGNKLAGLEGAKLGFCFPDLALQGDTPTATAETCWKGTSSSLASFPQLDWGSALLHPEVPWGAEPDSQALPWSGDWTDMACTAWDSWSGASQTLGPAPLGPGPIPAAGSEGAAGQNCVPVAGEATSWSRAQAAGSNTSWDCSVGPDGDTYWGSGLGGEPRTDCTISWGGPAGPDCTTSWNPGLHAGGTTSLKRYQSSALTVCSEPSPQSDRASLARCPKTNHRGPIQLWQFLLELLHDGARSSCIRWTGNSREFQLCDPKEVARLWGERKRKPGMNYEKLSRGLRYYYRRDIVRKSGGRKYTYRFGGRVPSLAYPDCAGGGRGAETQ
# How it was run: as §1
# ELF3 = target: T5, ELF3 (Homo sapiens, UniProt P78545 1-371); conditions: protein: recombinant; tags: N-terminal GST; dsDNA, one strand shown
# T5 sequence: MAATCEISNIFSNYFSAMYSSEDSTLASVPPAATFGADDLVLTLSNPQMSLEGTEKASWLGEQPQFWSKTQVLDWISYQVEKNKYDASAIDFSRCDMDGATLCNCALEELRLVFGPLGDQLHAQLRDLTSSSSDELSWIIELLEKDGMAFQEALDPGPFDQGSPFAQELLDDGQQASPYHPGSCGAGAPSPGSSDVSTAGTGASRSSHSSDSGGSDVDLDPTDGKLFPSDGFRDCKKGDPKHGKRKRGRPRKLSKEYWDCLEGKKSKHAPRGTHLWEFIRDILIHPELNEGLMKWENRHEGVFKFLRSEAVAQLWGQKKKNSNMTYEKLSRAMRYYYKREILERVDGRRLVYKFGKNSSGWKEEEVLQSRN
# How it was run: as §1
# CRX = CRX (Homo sapiens, UniProt O43186 1-299); conditions: protein: recombinant; tags: N-terminal GST; dsDNA, one strand shown
# How it was run: as §1
# ETV1 = ETV1 (Homo sapiens, UniProt P50549 1-477); conditions: protein: recombinant; tags: N-terminal GST; dsDNA, one strand shown
# How it was run: as §1
# ERF = target: T6, ERF (Homo sapiens, UniProt P50548 1-548); conditions: protein: recombinant; tags: N-terminal GST; dsDNA, one strand shown
# T6 sequence: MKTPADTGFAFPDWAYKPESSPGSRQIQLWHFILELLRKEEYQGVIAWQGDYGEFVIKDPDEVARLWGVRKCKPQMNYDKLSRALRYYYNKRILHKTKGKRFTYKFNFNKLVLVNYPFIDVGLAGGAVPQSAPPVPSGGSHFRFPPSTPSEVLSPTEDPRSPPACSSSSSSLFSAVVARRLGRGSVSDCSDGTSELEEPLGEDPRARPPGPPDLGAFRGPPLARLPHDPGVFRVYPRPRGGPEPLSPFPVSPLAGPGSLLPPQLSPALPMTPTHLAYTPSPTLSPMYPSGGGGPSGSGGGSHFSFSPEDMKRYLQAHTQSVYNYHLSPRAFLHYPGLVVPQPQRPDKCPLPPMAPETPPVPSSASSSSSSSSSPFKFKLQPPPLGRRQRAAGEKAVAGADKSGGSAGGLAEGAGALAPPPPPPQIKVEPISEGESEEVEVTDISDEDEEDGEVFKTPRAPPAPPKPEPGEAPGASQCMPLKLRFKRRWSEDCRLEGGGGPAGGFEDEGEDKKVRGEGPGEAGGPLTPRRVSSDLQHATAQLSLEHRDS
# How it was run: as §1
# ETV3L = target: T7, ETV3L (Homo sapiens, UniProt Q6ZN32 1-361); conditions: protein: recombinant; tags: N-terminal GST; dsDNA, one strand shown
# T7 sequence: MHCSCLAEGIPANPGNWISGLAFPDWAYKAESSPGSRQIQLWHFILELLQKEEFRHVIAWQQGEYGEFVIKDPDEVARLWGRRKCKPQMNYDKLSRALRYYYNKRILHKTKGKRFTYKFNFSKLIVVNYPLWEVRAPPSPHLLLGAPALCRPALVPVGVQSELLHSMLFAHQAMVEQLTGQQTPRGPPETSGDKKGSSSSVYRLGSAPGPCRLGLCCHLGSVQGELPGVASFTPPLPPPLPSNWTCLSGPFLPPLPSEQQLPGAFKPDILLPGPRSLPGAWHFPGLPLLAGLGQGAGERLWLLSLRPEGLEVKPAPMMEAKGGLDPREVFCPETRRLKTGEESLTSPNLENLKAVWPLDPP
# How it was run: as §1
# ETS2 = target: T8, ETS2 (Homo sapiens, UniProt P15036 1-469); conditions: protein: recombinant; tags: N-terminal GST; dsDNA, one strand shown
# T8 sequence: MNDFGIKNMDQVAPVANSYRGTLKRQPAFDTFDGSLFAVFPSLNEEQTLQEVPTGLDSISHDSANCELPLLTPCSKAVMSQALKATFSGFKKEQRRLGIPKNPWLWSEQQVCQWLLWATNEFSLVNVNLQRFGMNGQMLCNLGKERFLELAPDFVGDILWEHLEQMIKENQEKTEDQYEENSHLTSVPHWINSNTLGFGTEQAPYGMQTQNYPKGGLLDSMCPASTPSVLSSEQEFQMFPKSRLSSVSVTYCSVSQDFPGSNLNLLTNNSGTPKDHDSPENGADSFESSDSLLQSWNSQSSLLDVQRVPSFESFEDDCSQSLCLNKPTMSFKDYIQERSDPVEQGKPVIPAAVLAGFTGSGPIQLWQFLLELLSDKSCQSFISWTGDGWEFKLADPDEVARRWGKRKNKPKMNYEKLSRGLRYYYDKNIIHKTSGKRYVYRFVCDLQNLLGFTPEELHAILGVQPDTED
# How it was run: as §1
# SPDEF = target: T9, SPDEF (Homo sapiens, UniProt O95238 1-335); conditions: protein: recombinant; tags: N-terminal GST; dsDNA, one strand shown
# T9 sequence: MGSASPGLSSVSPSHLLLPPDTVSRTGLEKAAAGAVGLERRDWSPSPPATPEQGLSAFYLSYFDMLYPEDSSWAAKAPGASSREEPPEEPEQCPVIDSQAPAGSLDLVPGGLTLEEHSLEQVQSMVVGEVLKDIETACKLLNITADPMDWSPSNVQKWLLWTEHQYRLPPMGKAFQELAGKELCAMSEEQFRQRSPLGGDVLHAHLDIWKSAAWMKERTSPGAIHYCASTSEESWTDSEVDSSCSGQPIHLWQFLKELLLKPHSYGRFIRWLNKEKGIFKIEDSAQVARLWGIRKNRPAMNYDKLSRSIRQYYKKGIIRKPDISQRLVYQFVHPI
# How it was run: as §1
# ETV7 = target: T10, ETV7 (Homo sapiens, UniProt Q9Y603 1-341); conditions: protein: recombinant; tags: N-terminal GST; dsDNA, one strand shown
# T10 sequence: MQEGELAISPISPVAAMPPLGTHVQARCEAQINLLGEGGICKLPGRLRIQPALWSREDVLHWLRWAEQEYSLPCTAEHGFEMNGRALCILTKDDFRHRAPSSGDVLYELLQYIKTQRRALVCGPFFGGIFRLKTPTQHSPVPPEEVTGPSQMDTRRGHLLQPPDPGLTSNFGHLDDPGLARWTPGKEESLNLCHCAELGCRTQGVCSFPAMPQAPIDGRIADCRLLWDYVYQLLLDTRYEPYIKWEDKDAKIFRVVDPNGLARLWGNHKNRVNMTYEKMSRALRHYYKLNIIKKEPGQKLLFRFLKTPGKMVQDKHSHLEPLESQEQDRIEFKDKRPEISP
# How it was run: as §1
# ELF5 = target: T11, ELF5 (Homo sapiens, UniProt Q9UKW6-2 1-255); conditions: protein: recombinant; tags: N-terminal GST; dsDNA, one strand shown
# T11 sequence: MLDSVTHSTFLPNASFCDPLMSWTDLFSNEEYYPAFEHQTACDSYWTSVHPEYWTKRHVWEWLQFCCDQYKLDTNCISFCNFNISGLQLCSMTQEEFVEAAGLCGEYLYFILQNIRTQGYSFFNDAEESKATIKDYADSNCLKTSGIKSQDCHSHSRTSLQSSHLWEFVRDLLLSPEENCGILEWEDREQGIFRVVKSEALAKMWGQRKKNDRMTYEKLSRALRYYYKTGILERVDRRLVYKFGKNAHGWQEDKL
# How it was run: as §1
# ETV3 = target: T12, ETV3 (Homo sapiens, UniProt P41162-2 1-143); conditions: protein: recombinant; tags: N-terminal GST; dsDNA, one strand shown
# T12 sequence: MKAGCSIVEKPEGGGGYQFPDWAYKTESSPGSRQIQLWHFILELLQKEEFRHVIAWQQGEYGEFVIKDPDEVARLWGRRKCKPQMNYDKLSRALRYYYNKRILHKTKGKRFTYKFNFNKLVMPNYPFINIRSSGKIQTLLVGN
# How it was run: as §1
# ETV6 = ETV6 (Homo sapiens, UniProt P41212 1-452); conditions: protein: recombinant; tags: N-terminal GST; dsDNA, one strand shown
# How it was run: as §1
# Chain of ETV1 (P50549 whole entry): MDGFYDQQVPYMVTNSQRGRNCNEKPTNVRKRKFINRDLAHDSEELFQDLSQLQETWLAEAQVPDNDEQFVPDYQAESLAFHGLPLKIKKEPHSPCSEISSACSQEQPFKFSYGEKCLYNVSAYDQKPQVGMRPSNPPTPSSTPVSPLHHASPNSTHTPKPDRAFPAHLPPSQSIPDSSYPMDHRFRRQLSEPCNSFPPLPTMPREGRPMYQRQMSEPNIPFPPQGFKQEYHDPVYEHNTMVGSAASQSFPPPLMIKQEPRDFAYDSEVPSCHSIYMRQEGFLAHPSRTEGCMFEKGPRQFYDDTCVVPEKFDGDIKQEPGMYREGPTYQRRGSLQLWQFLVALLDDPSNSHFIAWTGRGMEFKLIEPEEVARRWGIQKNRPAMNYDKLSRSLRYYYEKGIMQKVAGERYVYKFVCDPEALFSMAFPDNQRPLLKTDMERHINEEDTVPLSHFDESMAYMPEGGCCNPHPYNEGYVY
# Chain of HSF1 (Q00613 whole entry): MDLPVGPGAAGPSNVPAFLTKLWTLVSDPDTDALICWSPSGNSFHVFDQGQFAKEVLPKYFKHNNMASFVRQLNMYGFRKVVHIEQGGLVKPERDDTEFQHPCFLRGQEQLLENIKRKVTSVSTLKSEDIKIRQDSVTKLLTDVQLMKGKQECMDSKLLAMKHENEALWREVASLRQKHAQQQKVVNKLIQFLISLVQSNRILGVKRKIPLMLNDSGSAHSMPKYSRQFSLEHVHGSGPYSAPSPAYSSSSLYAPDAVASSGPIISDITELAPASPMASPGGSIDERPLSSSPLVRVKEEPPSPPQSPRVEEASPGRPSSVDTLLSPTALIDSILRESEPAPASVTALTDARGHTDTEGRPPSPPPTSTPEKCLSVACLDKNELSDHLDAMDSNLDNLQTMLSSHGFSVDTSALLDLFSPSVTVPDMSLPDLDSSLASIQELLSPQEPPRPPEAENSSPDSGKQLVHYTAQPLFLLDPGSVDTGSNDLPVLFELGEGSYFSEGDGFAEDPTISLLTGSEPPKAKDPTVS
# Chain of CRX (O43186 whole entry): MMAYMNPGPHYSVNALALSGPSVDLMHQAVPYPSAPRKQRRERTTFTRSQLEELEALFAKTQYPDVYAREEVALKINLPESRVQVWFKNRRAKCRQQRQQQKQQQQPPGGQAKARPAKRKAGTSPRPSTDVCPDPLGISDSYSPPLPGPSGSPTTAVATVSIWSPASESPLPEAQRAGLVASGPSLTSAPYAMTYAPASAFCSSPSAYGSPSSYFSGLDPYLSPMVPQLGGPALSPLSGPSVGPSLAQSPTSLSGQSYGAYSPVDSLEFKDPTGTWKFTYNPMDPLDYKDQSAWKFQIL
# Chain of ETV6 (P41212 whole entry): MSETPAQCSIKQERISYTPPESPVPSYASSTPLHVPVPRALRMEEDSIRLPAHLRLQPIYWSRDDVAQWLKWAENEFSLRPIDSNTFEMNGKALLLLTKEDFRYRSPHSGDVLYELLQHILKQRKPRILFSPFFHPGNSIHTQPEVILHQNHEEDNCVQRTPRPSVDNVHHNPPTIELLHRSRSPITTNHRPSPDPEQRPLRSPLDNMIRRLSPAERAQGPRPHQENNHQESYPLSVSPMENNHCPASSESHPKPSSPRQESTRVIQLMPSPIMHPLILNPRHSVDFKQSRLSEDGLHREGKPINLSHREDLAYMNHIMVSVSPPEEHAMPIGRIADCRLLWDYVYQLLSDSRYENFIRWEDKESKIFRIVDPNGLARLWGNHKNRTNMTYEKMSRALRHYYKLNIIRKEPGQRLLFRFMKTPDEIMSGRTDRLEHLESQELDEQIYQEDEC
# Chain of ETV5 (P41161 whole entry): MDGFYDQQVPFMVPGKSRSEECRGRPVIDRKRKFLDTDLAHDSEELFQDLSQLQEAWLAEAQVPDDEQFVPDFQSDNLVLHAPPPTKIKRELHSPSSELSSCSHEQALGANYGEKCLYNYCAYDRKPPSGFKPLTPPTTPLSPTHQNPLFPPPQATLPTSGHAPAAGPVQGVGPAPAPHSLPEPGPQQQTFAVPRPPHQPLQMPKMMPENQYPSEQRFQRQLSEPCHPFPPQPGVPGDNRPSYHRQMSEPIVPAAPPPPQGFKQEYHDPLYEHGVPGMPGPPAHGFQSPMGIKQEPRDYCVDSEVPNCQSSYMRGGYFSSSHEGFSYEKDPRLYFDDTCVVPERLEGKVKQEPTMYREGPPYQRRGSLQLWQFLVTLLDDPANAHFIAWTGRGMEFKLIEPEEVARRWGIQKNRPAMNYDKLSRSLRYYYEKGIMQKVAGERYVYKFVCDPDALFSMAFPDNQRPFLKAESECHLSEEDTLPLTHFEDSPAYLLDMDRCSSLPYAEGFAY
# Chain of ELF4 (Q99607 whole entry): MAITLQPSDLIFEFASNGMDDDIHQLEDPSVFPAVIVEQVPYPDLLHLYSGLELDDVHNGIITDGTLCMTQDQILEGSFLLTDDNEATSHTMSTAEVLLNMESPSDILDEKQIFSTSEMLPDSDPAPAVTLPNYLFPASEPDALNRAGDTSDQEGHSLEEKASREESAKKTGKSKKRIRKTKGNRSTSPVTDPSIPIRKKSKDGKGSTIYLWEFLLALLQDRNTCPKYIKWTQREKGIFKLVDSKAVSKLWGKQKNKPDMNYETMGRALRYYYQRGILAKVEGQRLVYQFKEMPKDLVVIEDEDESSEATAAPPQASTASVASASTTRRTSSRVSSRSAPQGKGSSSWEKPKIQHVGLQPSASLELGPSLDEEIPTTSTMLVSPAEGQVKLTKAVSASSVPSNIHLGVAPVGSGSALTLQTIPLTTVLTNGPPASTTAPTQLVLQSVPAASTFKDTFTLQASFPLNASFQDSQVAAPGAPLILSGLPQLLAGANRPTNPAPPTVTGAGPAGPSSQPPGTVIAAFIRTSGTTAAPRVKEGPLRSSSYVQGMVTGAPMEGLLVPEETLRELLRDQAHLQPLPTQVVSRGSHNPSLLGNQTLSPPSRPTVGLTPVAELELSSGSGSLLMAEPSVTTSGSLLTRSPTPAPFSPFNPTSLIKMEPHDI
sequence,measurement,setting,value
TTGCTT,binding signal,FEV,"1.16 fold enrichment (6-mer frequency, TF over GST control)"
same,binding signal,ETV5,"1.24 fold enrichment (6-mer frequency, TF over GST control)"
same,binding signal,HSF1,"1.1 fold enrichment (6-mer frequency, TF over GST control)"
same,binding signal,SPIC,"1.38 fold enrichment (6-mer frequency, TF over GST control)"
same,binding signal,ELF4,"1.24 fold enrichment (6-mer frequency, TF over GST control)"
same,binding signal,ELK4,"1.24 fold enrichment (6-mer frequency, TF over GST control)"
same,binding signal,ETV2,"1.16 fold enrichment (6-mer frequency, TF over GST control)"
same,binding signal,ELF3,"1.31 fold enrichment (6-mer frequency, TF over GST control)"
same,binding signal,CRX,"1.24 fold enrichment (6-mer frequency, TF over GST control)"
same,binding signal,ETV1,"1.25 fold enrichment (6-mer frequency, TF over GST control)"
same,binding signal,ERF,"1.18 fold enrichment (6-mer frequency, TF over GST control)"
same,binding signal,ETV3L,"1.28 fold enrichment (6-mer frequency, TF over GST control)"
same,binding signal,ETS2,"1.19 fold enrichment (6-mer frequency, TF over GST control)"
same,binding signal,SPDEF,"1.28 fold enrichment (6-mer frequency, TF over GST control)"
same,binding signal,ETV7,"1.45 fold enrichment (6-mer frequency, TF over GST control)"
same,binding signal,ELF5,"1.29 fold enrichment (6-mer frequency, TF over GST control)"
same,binding signal,ETV3,"1.43 fold enrichment (6-mer frequency, TF over GST control)"
same,binding signal,ETV6,"1.28 fold enrichment (6-mer frequency, TF over GST control)"
